DT40 TDP1 no CPT – qHTS for Inhibitors of human tyrosyl-DNA phosphodiesterase 1 (TDP1): qHTS in cells in absence of CPT; hit rate 15% among 420,000; DT40 Tdp1-/- hTDP1 cells, no CPT, ATP luminescence, 48 h; AID 686978, 2013; Potency, µM (highest dose often 46.2 µM), hits mostly inhibitors; also: nearly all actives have a fitted effect of over 55% in size
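Cells were dispensed at 400 per well, compounds added by pin tool, plates incubated ≥48 hr at 37 °C, then CellTiter-Glo added for 30 min at room temperature before luminescence reading. Line: DT40 Tdp1-/- complemented with hTDP1; camptothecin omitted.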
IL1B secr inh – inflammasome signaling inhibition, IL-1 beta readout. THP-1 LPS/ATP IL-1B secretion, AlphaLISA, 16 h; hits give low values. activity change, % at 57.5 µM. hit rate 4.7% among 360,000; in the data active = activity change below about -50%; inconclusive = mostly about -30% to -49%
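THP-1 cells pretreated 1 hr with compounds (up to 57.5 uM final), then stimulated with LPS (250 ng/mL final) plus ATP (1.25 mM final); secreted IL-1B measured by AlphaLISA after 16 hr, decreased signal indicating inhibition.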
Gal4-VP16 FLuc – Gal4-VP16 reporter inhibition counter-screen; hit rate 3.5% among 310,000; AID 2546; Drosophila S2 Gal4-VP16 UAS-luciferase, luminescence, 20 h; Potency, µM (titrated, usually from 53.6 µM), most hits filed as inhibitors;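 also: Gal4-VP16 expression switched on by copper sulfate through the metallothionein promoter; nearly all actives have a fitted effect of over 50% in size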
LDHA block – blocks human lactate dehydrogenase A | P00338 | purified LDHA, NADH/diaphorase-resazurin fluorescence; hits give low values | activity change, % (values are at about 110 or 230 µM) | hit rate 0.15% among 480,000; in the data active = activity change below about -30%; inconclusive = mostly about -25% to -30%
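Remaining NADH was detected by diaphorase (0.133 mg/mL) converting 37 µM resazurin to fluorescent resorufin, read at 0 and 20 minutes. The preceding 5-minute room-temperature reaction used 2 nM LDHA, 0.2 mM sodium pyruvate and 0.06 mM NADH at pH 7.4.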
TDP1 cell CPT – DT40-hTDP1 cell growth loss with CPT; chicken DT40 Tdp1-/-;hTDP1 cells + 20 nM CPT, ATP luminescence, 48 h; Potency, µM (top dose mostly 46.2 µM), most hits filed as inhibitors; hit rate 12% among 420,000; AID 686979; also: nearly all actives have a fitted effect of over 55% in size
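Chicken DT40 Tdp1-/- cells complemented with human TDP1, 400 cells/well, exposed to compounds plus 20 nM camptothecin for at least 48 h at 37 C; viability read as ATP content by CellTiter-Glo luminescence.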
RORgamma inh – blocks mouse ROR gamma transcriptional activity | hit rate 5.4% among 310,000 | P51450 | Drosophila S2 Gal4-RORgamma UAS-luciferase reporter, 20 h | AID 2551 | Potency, µM (doses to about 53.6 µM), most hits filed as inhibitors; also: nearly all actives have a fitted effect of over 60% in size
Target sequence (P51450 whole entry, looked up, the tested form may be a part): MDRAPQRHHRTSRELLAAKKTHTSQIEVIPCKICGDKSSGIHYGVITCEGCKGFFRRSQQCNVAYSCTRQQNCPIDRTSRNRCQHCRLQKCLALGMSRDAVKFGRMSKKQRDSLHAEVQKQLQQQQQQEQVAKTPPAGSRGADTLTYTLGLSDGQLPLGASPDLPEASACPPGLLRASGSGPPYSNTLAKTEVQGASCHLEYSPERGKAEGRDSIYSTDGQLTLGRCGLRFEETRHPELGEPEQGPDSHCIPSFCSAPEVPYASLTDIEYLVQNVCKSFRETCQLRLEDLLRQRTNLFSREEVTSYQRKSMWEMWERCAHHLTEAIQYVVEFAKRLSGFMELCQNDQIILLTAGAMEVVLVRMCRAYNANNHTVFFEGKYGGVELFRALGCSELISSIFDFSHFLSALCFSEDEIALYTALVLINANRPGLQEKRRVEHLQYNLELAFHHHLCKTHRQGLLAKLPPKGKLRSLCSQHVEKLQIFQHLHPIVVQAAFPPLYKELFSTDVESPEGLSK
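Drosophila Schneider cells stably carrying a metallothionein-driven Gal4 DBD–ROR gamma fusion and a UAS-Photinus luciferase reporter were exposed to compound for 1 hr, then induced with copper sulfate (700 uM final) for 20 hr at ambient temperature before luminescence reading.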
Numbers stand for hits; – = inactive; ? = inconclusive; · = no result given. In the library only some 18% were active in any assay of this set; here they are far more common. Unless noted, calls follow the shape of the dose curve; as a rule, active = well fitted curve in the direction sought with a large enough effect; inconclusive = small, poorly fitted or top-dose-only effect, or another doubt; inactive = no such curve, though single readings can be large; an effect the other way counts as inactive or inconclusive.

SMILES	DT40 TDP1 no CPT	IL1B secr inh	Gal4-VP16 FLuc	LDHA block	TDP1 cell CPT	RORgamma inh
O=C(c1cc(Cl)cc(Cl)c1)N1CCC(=O)N([C@H](COCc2ccccc2)Cc2ccccc2)CC1	?	?	·	–	?	·
COc1ccc(C(C(=O)NC2CCCC2)N(Cc2ccco2)C(=O)c2snc(C(N)=O)c2N)cc1OC (stereo unspecified)	–	-59	–	–	?	–
Cc1ccc(-n2nnnc2SCC(=O)Nc2ccc(N3CCOCC3)cc2)cc1C	·	·	·	–	·	·
O=C(COC(=O)c1cc(NS(=O)(=O)c2cccs2)ccc1O)Nc1cc(Cl)ccc1Cl	–	–	13µM	–	–	?
O=C(Nc1ccc2oc(=O)ccc2c1)c1cccc2c(Cl)cccc12	·	·	·	–	·	·
NCCCn1c2ccccc2c2ccccc21	·	·	·	–	·	·
Cc1ccc2c(c1)cc(CN(Cc1ccco1)C(=O)COc1ccccc1)c1nnnn12	23.1µM	?	–	–	?	?
Cc1ccc(-c2cc(C(=O)Nc3nncs3)c3ccccc3n2)cc1C	·	·	·	–	·	·
O=C(CCSc1nnc(NC2CC2)s1)Nc1ccc(Br)cc1	·	·	·	–	·	·
Cc1nc2c(C)cccc2cc1C(=O)N/N=C/c1ccc(C(=O)O)cc1	?	–	–	–	?	–
NC(=O)c1cc(-c2ccccc2)sc1NC(=O)CN1CCCCC1	23.1µM	-50.9	–	–	20.6µM	?
Cc1ccc(NC(=S)N(Cc2cccs2)Cc2cc3cc(C)ccc3[nH]c2=O)cc1	?	–	?	–	?	–
CCOc1ccc(C(=O)N2CCN(c3cccc(Cl)c3)CC2)cc1	?	–	–	–	–	–
CCN(CC)S(=O)(=O)c1ccc(-c2nc(C#N)c(NCc3ccc(F)cc3)o2)cc1	·	·	·	–	·	·
O=c1cnc2ccccc2n1Cc1ccc(Br)cc1	?	–	–	–	–	?
COc1ccc(CCN(/C=C2\Sc3ccccc3C2=O)C(C)=O)cc1OC	–	–	–	–	–	–
CCOC(=O)c1cc(S(=O)(=O)Nc2cccc(OC)c2)cn1C	?	–	?	–	21µM	?
COC(=O)COc1ccc(S(=O)(=O)Nc2ccc3c(c2)OCCO3)cc1C	?	-73	?	–	?	?
C=CCNc1nc(N(c2ccccc2)c2ccccc2)nc(-n2ccnc2)n1	?	–	–	–	?	11µM
CC(=O)Nc1ccc(NC(=O)CSc2nccn2Cc2ccccc2)cc1	?	–	–	–	?	–
CC(C)c1ccc(CNc2nc(-c3ccco3)nn2S(=O)(=O)c2ccc(F)cc2)cc1	?	·	·	–	20.6µM	·
Cc1nnc(N2C(=O)c3cccc4c([N+](=O)[O-])ccc(c34)C2=O)s1	4.61µM	-95.4	3.16µM	–	7.31µM	3.98µM
O=C(COC(=O)/C=C/c1cccs1)NC(c1ccccc1)c1ccccc1	?	–	–	–	?	–
CSc1cc(-c2ccccc2)n(Cc2ccc(Cl)cc2Cl)c(=O)c1C#N	23µM	–	–	–	18µM	–
Cc1ccc(CNCc2ccc(-c3cccc(C(=O)O)c3)o2)cc1	·	·	·	–	·	·
SMILES	DT40 TDP1 no CPT	IL1B secr inh	Gal4-VP16 FLuc	LDHA block	TDP1 cell CPT	RORgamma inh
O=C(Nc1cccc(Cl)c1Cl)c1ccncc1	–	-51	–	–	–	–
Cc1ccc(C)c(-c2csc(NC(=O)c3c(C)noc3C)n2)c1	?	–	·	–	?	·
COc1ccc(C(C#N)=C2C=C(Cl)C(=NO)C=C2Cl)cc1	2.6µM	–	·	–	3.3µM	·
COc1ccc2c(c1)CC/C2=N\OC(=O)c1cc(Cl)ccc1OC	·	·	·	–	·	·
FC(F)(F)c1cccc(-c2cc3nc(NC4CCCCC4)ccn3n2)c1	?	–	·	–	21µM	·
O=C(CSc1oc(-c2ccc(F)cc2)nc1S(=O)(=O)c1ccc(Cl)cc1)c1ccccc1	14.6µM	·	·	–	16.4µM	·
CCOc1cc(NC(=O)c2ccco2)c(OCC)cc1NC(=O)CCc1ccc(OC)cc1	·	·	–	·	·	–
Cc1c(C(=O)NCCc2ccccn2)cnn1-c1nccc(-c2cccs2)n1	–	·	·	·	–	·
COc1ccc(C(C)=O)c(OC(=O)c2ccc(F)cc2F)c1	·	·	·	–	·	·

High-throughput results deposited in PubChem by National Center for Advancing Translational Sciences (NCATS).
